Conditions in all cases: Compound Concentration (nM):1000
The test system of assay [1] is MAP4K2.
The test system of assay [2] is MAP4K3.
Assay [3] relates to MAP4K4.
For assay [4], the system named is MAP4K5.
Assay [5] relates to MAPKAPK2.
The subject of assay [6] is MAPKAPK5.
Assay [7] concerns MARK1.
In assay [8] the test system is MARK2.
Assay [9] relates to MARK3.
The test system of assay [10] is MARK4.
For assay [11], the system named is MAST1.
For assay [12], the system named is T1, MEK1.
T1 construct: gene MAP2K1

The subject of assay [13] is T2, MEK2.
T2 construct: gene MAP2K2

Assay [14] has as its system T3, MEK3.
T3 construct: gene MAP2K3

The subject of assay [15] is T4, MEK4.
T4 construct: gene MAP2K4

The test system of assay [16] is T5, MEK5.
T5 construct: gene MAP2K5

In assay [17] the test system is T6, MEK6.
T6 construct: gene MAP2K6

For assay [18], the system named is MELK.
The test system of assay [19] is MERTK.
Assay [20] relates to MET(M1250T).
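Further: KINOMEscan scanMAX binding as percent activity remaining versus control; lower means stronger binding.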

For `COc1ccccc1-c1cc(/C=C2\C(=O)Nc3ncc(Br)cc32)cc(Br)c1O` [GW442130X], the “Percent Control” value is 89% in [1]; 100% in assay [2]; 96% in assay [3]; 94% in [4]; 100% in assay [5]; 100% in [6]. The “Percent Control” value was 81% in assay [7]; 100% in assay [8]; 100% in assay [9]; 100% in assay [10]; 85% in [11]; 74% in assay [12]. Moreover, the “Percent Control” value is 82% in [13]; 72% in assay [14]; 86% in [15]; 64% in assay [16]; 76% in assay [17]; 94% in [18]. Moreover, the results for the “Percent Control” value in [19] and in assay [20] were 95% and 96%, respectively.

Turning to `NS(=O)(=O)c1ccc(N/N=C2\C(=O)Nc3ccc(Cl)cc32)cc1` [GW280670X], the “Percent Control” value is 90% in assay [1]; 94% in assay [2]; 99% in [3]; 100% in assay [4]; 100% in assay [5]; 100% in [6]. The “Percent Control” value in [7] was 100%; in [8], 100%; in assay [9], 100%; in assay [10], 94%; in assay [11] it was 100%; in assay [12], 98%. Besides, the “Percent Control” value is 100% in assay [13]; 100% in assay [14]; 100% in [15]; 100% in [16]; 99% in [17]; 100% in [18]. Also, the “Percent Control” value in assay [19] and in assay [20] was 100% each time.

`COc1ccc2c(-c3ccnc(Nc4cccc(OC(F)(F)F)c4)n3)cnn2n1` [GW810372X]: the “Percent Control” value in assay [1] was 94%; in assay [2] it was 100%; in assay [3], 100%; in assay [4] it was 100%; in assay [5] it was 100%; in [6], 100%. Moreover, the “Percent Control” value in assay [7] was 100%; in assay [8], 100%; in [9], 100%; in assay [10], 82%; in assay [11], 56%; in assay [12], 100%. Besides, the “Percent Control” value in [13] is 100%; in assay [14], 30%; in [15], 82%; in assay [16], 72%; in assay [17], 78%; in [18], 96%. Moreover, the “Percent Control” value in assay [19] and in [20] was 100% in each case.

`Cc1cc(O)cc(C)c1/C=C/c1cncc(C(N)=O)c1` [GW435821X]: the “Percent Control” value in assay [1] was 56%; in assay [2], 81%; in assay [3] it was 100%; in assay [4], 100%; in assay [5], 100%; in [6] it was 100%. For the same molecule, the “Percent Control” value in assay [7] is 100%; in assay [8] it was 100%; in assay [9] it was 91%; in assay [10], 78%; in assay [11], 100%; in [12], 81%. Moreover, the “Percent Control” value in assay [13] is 89%; in [14], 100%; in assay [15] it was 100%; in assay [16] it was 5.3%; in [17] it was 100%; in [18], 95%. In addition, the “Percent Control” value in [19] and in assay [20] was 100% each time.

As to `Cl.O=C(O[C@H]1CN[C@H](C#Cc2cc3ncnc(Nc4ccc5c(cnn5Cc5ccccc5)c4)c3s2)C1)N1CCOCC1` [GSK200398A], the “Percent Control” value in assay [1] was 98%; in [2], 100%; in assay [3] it was 83%; in assay [4], 92%; in assay [5], 72%; in assay [6] it was 90%. Moreover, the “Percent Control” value is 100% in assay [7]; 87% in [8]; 83% in assay [9]; 100% in assay [10]; 44% in assay [11]; 69% in assay [12]. Besides, the “Percent Control” value was 79% in assay [13]; 78% in [14]; 97% in assay [15]; 0.4% in [16]; 71% in assay [17]; 86% in [18]. The entries for the “Percent Control” value in [19] and in assay [20] were 100% and 86%, respectively.

For the molecule `CC1=C(C(=O)Nc2ccc3[nH]ncc3c2)C(c2ccc(Cl)c(Cl)c2)CC(=O)N1` (centres unmarked) [GSK299115A], the “Percent Control” value in [1] was 79%; in assay [2], 79%; in assay [3], 73%; in [4] it was 75%; in assay [5], 96%; in [6] it was 100%. In addition, the “Percent Control” value is 100% in assay [7]; 100% in assay [8]; 78% in [9]; 100% in assay [10]; 72% in [11]; 73% in assay [12]. Further, the “Percent Control” value in assay [13] is 69%; in assay [14] it was 77%; in [15] it was 89%; in assay [16] it was 79%; in assay [17] it was 84%; in assay [18] it was 88%. The entries for the “Percent Control” value in [19] and in assay [20] were 100% and 95%, respectively.

On to `COC(=O)Nc1nc2ccc(Oc3ccc(NC(=O)Nc4cc(C(F)(F)F)ccc4F)cc3)cc2s1.Cl` [GW693917A], for which the “Percent Control” value in assay [1] was 78%; in assay [2], 100%; in assay [3] it was 57%; in assay [4], 71%; in assay [5], 94%; in assay [6], 78%. Moreover, the “Percent Control” value in assay [7] is 100%; in assay [8], 78%; in [9], 73%; in [10] it was 99%; in assay [11], 41%; in assay [12], 76%. In addition, the “Percent Control” value in [13] was 78%; in [14] it was 100%; in assay [15], 96%; in assay [16], 15%; in assay [17], 98%; in [18], 72%. Also, the “Percent Control” value in [19] was determined as 6.9%; in assay [20], 19%.

For the molecule `COc1ccc(COc2ccc(Cc3cnc(N)nc3N)cc2OC)cc1` [GW632580X], the “Percent Control” value is 97% in assay [1]; 82% in [2]; 100% in assay [3]; 99% in [4]; 95% in assay [5]; 97% in assay [6]. Moreover, the “Percent Control” value in [7] was 83%; in assay [8] it was 93%; in assay [9] it was 66%; in assay [10], 57%; in assay [11], 93%; in assay [12], 90%. Further, the “Percent Control” value in assay [13] was 90%; in assay [14], 93%; in assay [15], 100%; in [16], 97%; in assay [17] it was 100%; in assay [18], 100%. The “Percent Control” value in assay [19] and in [20] was 100% each time.

For the molecule `COc1cc(/C=N/Nc2ncnc3[nH]ncc23)ccc1O` [GW578748X], the “Percent Control” value in assay [1] was 43%; in assay [2], 100%; in assay [3], 100%; in assay [4], 100%; in [5] it was 100%; in [6], 100%. The “Percent Control” value in assay [7] was 79%; in assay [8] it was 100%; in assay [9], 99%; in assay [10], 60%; in assay [11] it was 78%; in assay [12] it was 78%. Also, the “Percent Control” value is 83% in [13]; 79% in [14]; 94% in assay [15]; 0.5% in assay [16]; 83% in assay [17]; 15% in assay [18]. The figures for the “Percent Control” value in assay [19] and in assay [20] were 100% and 84%, respectively.

For the molecule `C[C@@H](Oc1cc(-n2cnc3ccc(OC4CCN(C)CC4)cc32)sc1C(N)=O)c1ccccc1Cl` [GSK579289A], the “Percent Control” value in assay [1] is 24%; in assay [2] it was 93%; in assay [3], 49%; in [4], 36%; in assay [5] it was 100%; in [6], 100%. The “Percent Control” value in assay [7] was 85%; in assay [8] it was 77%; in [9], 80%; in assay [10] it was 89%; in [11] it was 52%; in assay [12], 94%. Moreover, the “Percent Control” value in assay [13] was 96%; in [14] it was 86%; in assay [15], 98%; in assay [16] it was 51%; in [17], 84%; in assay [18], 70%. Besides, the “Percent Control” value is 84% in assay [19] and 68% in assay [20].

These data come from article PMC7826789 (International Journal of Molecular Sciences, 2021).
